{"source": "PubChem BioAssay (NCATS)", "note": "Values joined by “and” are separate entries in the source; they are usually repeats but may differ in a detail not shown here. Identical values can stand only once. Inconclusive results are not listed. Active and inactive are the calls of the source. Unless noted, calls follow the shape of the full dose curve.", "data": [{"target": "Pyruvate kinase PKM (Homo sapiens) (UniProt P14618)", "sequence (P14618 whole entry, looked up)": "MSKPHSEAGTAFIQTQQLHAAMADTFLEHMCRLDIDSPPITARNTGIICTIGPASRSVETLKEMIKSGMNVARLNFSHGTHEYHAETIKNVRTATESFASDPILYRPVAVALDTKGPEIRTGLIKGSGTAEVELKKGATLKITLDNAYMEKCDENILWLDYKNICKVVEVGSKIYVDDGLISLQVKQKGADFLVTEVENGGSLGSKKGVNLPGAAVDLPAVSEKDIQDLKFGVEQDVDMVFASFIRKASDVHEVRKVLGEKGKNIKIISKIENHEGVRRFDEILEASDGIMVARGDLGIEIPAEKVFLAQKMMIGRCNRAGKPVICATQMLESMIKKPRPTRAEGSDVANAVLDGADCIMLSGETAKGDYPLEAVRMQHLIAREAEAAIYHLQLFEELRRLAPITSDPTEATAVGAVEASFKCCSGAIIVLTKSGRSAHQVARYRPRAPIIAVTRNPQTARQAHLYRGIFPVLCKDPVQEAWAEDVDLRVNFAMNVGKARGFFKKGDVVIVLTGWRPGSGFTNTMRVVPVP", "assay": "qHTS Assay for Activators of Human Muscle Pyruvate Kinase (AID 954; active = well fitted curve in the direction sought with a large enough effect, not every such curve was filed as active;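 also: 0% = uninhibited enzyme and -100% = no enzyme or full thiadiazolimine inhibition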)", "conditions": "purified human muscle pyruvate kinase, luciferase-coupled luminescence, 1 h; series mostly up to 57.5 µM", "in_short": "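Luminescence from a luciferase ATP-detection/stop reagent reported PKM2 activity. Reactions contained 0.1 nM purified human enzyme, 0.5 mM PEP, 0.1 mM ADP and 7 mM MgCl2 at pH 7.2, run 1 h at RT.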", "values": [{"smiles": "CO[C@]1(C2=NCCN2)COc2ccccc2O1", "outcome": "inactive"}, {"smiles": "CC(C)(C)NC[C@H](O)c1ccc(O)c(CO)c1", "outcome": "inactive"}, {"smiles": "Cc1ccc(/C(=C/CN2CCCC2)c2ccccn2)cc1", "outcome": "inactive"}, {"smiles": "Fc1ccc(C(c2ccc(F)cc2)N2CCN(C/C=C\\c3ccccc3)CC2)cc1", "outcome": "inactive"}, {"smiles": "COc1ccccc1N1CCN(C[C@@H](O)COc2cccc3ccccc23)CC1", "outcome": "inactive"}, {"smiles": "CC#C[C@]1(O)CC[C@H]2[C@@H]3CCC4=CC(=O)CCC4=C3[C@H](c3ccc(N(C)C)cc3)C[C@@]21C", "outcome": "inactive"}, {"smiles": "CC(=O)N[C@@H](C(=O)O)C(C)(C)SN=O", "outcome": "inactive"}]}, {"target": "Alpha-galactosidase A (Homo sapiens) (UniProt P06280)", "sequence (P06280 whole entry, looked up)": "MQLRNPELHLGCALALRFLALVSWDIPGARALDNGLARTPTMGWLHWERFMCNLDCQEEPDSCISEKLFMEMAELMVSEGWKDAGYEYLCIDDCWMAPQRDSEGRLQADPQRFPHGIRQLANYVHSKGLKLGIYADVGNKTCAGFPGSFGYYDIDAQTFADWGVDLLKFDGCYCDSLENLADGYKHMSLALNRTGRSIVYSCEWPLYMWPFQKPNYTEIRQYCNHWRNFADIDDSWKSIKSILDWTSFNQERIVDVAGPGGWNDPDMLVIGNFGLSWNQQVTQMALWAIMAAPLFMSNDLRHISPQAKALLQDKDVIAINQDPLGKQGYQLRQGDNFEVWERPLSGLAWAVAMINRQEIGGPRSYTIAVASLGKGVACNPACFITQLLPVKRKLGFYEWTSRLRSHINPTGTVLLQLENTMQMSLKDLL", "assay": "Counterscreen for Glucocerebrosidase Inhibitors: qHTS Assay for Human alpha-Galactosidase at pH 4.5 (AID 992; active = well fitted curve in the direction sought with a large enough effect; an effect the other way counts as inactive or inconclusive; also: 0% is about no effect)", "conditions": "purified enzyme, fluorogenic substrate; series mostly up to 76.9 µM", "in_short": "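Enzyme at 2 nM final was combined with compound (0.7 nM to 77 uM) and 80 uM 4-methylumbelliferyl alpha-D-galactopyranoside in 50 mM citric acid, 0.005% Tween-20, pH 4.5. After 20 min at room temperature, fluorescence was read (Ex 365/Em 440 nm); AC50 came from Hill fits.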", "values": [{"smiles": "CO[C@]1(C2=NCCN2)COc2ccccc2O1", "outcome": "inactive"}, {"smiles": "CC(C)(C)NC[C@H](O)c1ccc(O)c(CO)c1", "outcome": "inactive"}, {"smiles": "Cc1ccc(/C(=C/CN2CCCC2)c2ccccn2)cc1", "outcome": "inactive"}, {"smiles": "Fc1ccc(C(c2ccc(F)cc2)N2CCN(C/C=C\\c3ccccc3)CC2)cc1", "outcome": "inactive"}, {"smiles": "COc1ccccc1N1CCN(C[C@@H](O)COc2cccc3ccccc23)CC1", "outcome": "inactive"}, {"smiles": "CC#C[C@]1(O)CC[C@H]2[C@@H]3CCC4=CC(=O)CCC4=C3[C@H](c3ccc(N(C)C)cc3)C[C@@]21C", "outcome": "inactive"}, {"smiles": "CC(=O)N[C@@H](C(=O)O)C(C)(C)SN=O", "outcome": "inactive"}]}, {"target": "alpha-glucosidase (Oryza sativa, rice) (UniProt Q653V4)", "assay": "Counterscreen for Glucocerebrosidase Inhibitors: qHTS Assay for Rice alpha-Glucosidase at pH 5.0 (AID 997; active = well fitted curve in the direction sought with a large enough effect; an effect the other way counts as inactive or inconclusive;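 also: 0% = full activity with enzyme and -100% = basal without enzyme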)", "conditions": "rice alpha-glucosidase enzyme activity; series mostly up to 76.9 µM", "in_short": "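Rice alpha-glucosidase (4 nM final) with 400 uM 4-methylumbelliferyl-alpha-D-glucopyranoside in citrate buffer pH 5.0, 20 min at room temperature, stopped at pH 10; fluorescence 365/440 nm, compounds 0.7 nM–77 uM, AC50 from Hill fits.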", "values": [{"smiles": "CO[C@]1(C2=NCCN2)COc2ccccc2O1", "outcome": "inactive"}, {"smiles": "CC(C)(C)NC[C@H](O)c1ccc(O)c(CO)c1", "outcome": "inactive"}, {"smiles": "Cc1ccc(/C(=C/CN2CCCC2)c2ccccn2)cc1", "outcome": "inactive"}, {"smiles": "Fc1ccc(C(c2ccc(F)cc2)N2CCN(C/C=C\\c3ccccc3)CC2)cc1", "outcome": "inactive"}, {"smiles": "COc1ccccc1N1CCN(C[C@@H](O)COc2cccc3ccccc23)CC1", "outcome": "inactive"}, {"smiles": "CC#C[C@]1(O)CC[C@H]2[C@@H]3CCC4=CC(=O)CCC4=C3[C@H](c3ccc(N(C)C)cc3)C[C@@]21C", "outcome": "inactive"}, {"smiles": "CC(=O)N[C@@H](C(=O)O)C(C)(C)SN=O", "outcome": "inactive"}]}, {"tested_on": "not listed separately", "assay": "qHTS Assay for Lipid Storage Modulators (AID 1519); as to activity change, negative = inhibition: % is scaled to controls: 0 for no effect and ±100 for the full control effect", "conditions": "Drosophila S3 cells, BODIPY lipid droplet/cell ratio, laser cytometry; at 25.7 µM (top of the series); cells loaded with oleic acid", "in_short": "(§1)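 Cells seeded at 5,000 per well were treated with compounds over a concentration series and loaded with oleic acid (400 uM, as added). Lipid droplet fluorescence (488 nm excitation, 500-530 nm channel) was read by laser-scanning cytometry and normalized to 20 uM Triacsin C.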", "values": [{"smiles": "CC(C)(C)NC[C@H](O)c1ccc(O)c(CO)c1", "activity change, negative = inhibition": "-2.46% (inactive)"}, {"smiles": "Cc1ccc(/C(=C/CN2CCCC2)c2ccccn2)cc1", "activity change, negative = inhibition": "-1.93% (inactive)"}, {"smiles": "Fc1ccc(C(c2ccc(F)cc2)N2CCN(C/C=C\\c3ccccc3)CC2)cc1", "activity change, negative = inhibition": "-8.39% (inactive)"}, {"smiles": "CC(=O)Nc1ccc(OC[C@@H](O)CNC(C)C)cc1", "activity change, negative = inhibition": "-2.39% (inactive)"}, {"smiles": "COc1ccccc1N1CCN(C[C@@H](O)COc2cccc3ccccc23)CC1", "activity change, negative = inhibition": "-0.494% (inactive)"}, {"smiles": "CC(C)NC[C@@H](O)COc1cccc2[nH]ccc12", "activity change, negative = inhibition": "0.0529% (inactive)"}]}, {"tested_on": "not listed separately", "assay": "qHTS Assay for Lipid Storage Modulators (AID 1519)", "conditions": "Drosophila S3 cells, BODIPY lipid droplet/cell ratio, laser cytometry; at 57.5 µM (top of the series); cells loaded with oleic acid", "in_short": "as §1", "values": [{"smiles": "CO[C@]1(C2=NCCN2)COc2ccccc2O1", "activity change, negative = inhibition": "1.12% (inactive)"}, {"smiles": "CCNCCCNCCCNCCCNCC", "activity change, negative = inhibition": "-4.07% (inactive)"}, {"smiles": "CCCCCCCCCCCC(=O)O[C@H](CC(=O)O)C[N+](C)(C)C", "activity change, negative = inhibition": "-2.15% (inactive)"}, {"smiles": "CC(C)(C)NC[C@H](O)c1ccc(O)c(CO)c1", "activity change, negative = inhibition": "3.61% (inactive)"}, {"smiles": "CCCN(CCC)C[C@@H]1CCCCN1CCNC(=O)N1c2ccccc2C(=O)Nc2cccnc21", "activity change, negative = inhibition": "-0.0589% (inactive)"}, {"smiles": "Cc1ccc(/C(=C/CN2CCCC2)c2ccccn2)cc1", "activity change, negative = inhibition": "3.43% (inactive)"}, {"smiles": "N#C/C(=C\\c1ccc(O)c(O)c1)C(N)=O", "activity change, negative = inhibition": "-11.6% (inactive)"}, {"smiles": "C[C@H](N)C(=O)O", "activity change, negative = inhibition": "1.23% (inactive)"}, {"smiles": "CC(=O)Nc1ccc(OC[C@@H](O)CNC(C)C)cc1", "activity change, negative = inhibition": "-10.4% (inactive)"}, {"smiles": "N[C@@H](Cn1cc(I)c(=O)n(Cc2ccc(C(=O)O)cc2)c1=O)C(=O)O", "activity change, negative = inhibition": "2.45% (inactive)"}, {"smiles": "CS(=O)(=O)Nc1c(O)ccc2c1CCC[C@H]2C1=NCCN1", "activity change, negative = inhibition": "-4.88% (inactive)"}, {"smiles": "N[C@@H](C(=O)O)c1ccc(C(=O)O)cc1", "activity change, negative = inhibition": "5.37% (inactive)"}, {"smiles": "CC(C)NC[C@@H](O)COc1cccc2[nH]ccc12", "activity change, negative = inhibition": "6.23% (inactive)"}, {"smiles": "CC(=O)N[C@@H](C(=O)O)C(C)(C)SN=O", "activity change, negative = inhibition": "9.07% (inactive)"}]}, {"tested_on": "not listed separately", "assay": "qHTS Assay for Lipid Storage Modulators (AID 1519)", "conditions": "Drosophila S3 cells, BODIPY lipid droplet/cell ratio, laser cytometry; measured here: cell count channel max response; cells loaded with oleic acid", "in_short": "as §1", "values": [{"smiles": "CO[C@]1(C2=NCCN2)COc2ccccc2O1", "max response": "8.44%"}, {"smiles": "CCNCCCNCCCNCCCNCC", "max response": "-26.1%"}, {"smiles": "CCCCCCCCCCCC(=O)O[C@H](CC(=O)O)C[N+](C)(C)C", "max response": "-5.13%"}, {"smiles": "CC(C)(C)NC[C@H](O)c1ccc(O)c(CO)c1", "max response": "-16.6%"}, {"smiles": "CCCN(CCC)C[C@@H]1CCCCN1CCNC(=O)N1c2ccccc2C(=O)Nc2cccnc21", "max response": "-8.98%"}, {"smiles": "Cc1ccc(/C(=C/CN2CCCC2)c2ccccn2)cc1", "max response": "0.155% and 8.83%"}, {"smiles": "Fc1ccc(C(c2ccc(F)cc2)N2CCN(C/C=C\\c3ccccc3)CC2)cc1", "max response": "-13.5%"}, {"smiles": "N#C/C(=C\\c1ccc(O)c(O)c1)C(N)=O", "max response": "26.3%"}, {"smiles": "C[C@H](N)C(=O)O", "max response": "-6.7%"}, {"smiles": "CC(=O)Nc1ccc(OC[C@@H](O)CNC(C)C)cc1", "max response": "-2.07% and -0.999%"}, {"smiles": "N[C@@H](Cn1cc(I)c(=O)n(Cc2ccc(C(=O)O)cc2)c1=O)C(=O)O", "max response": "4.58%"}, {"smiles": "COc1ccccc1N1CCN(C[C@@H](O)COc2cccc3ccccc23)CC1", "max response": "-0.0145%"}, {"smiles": "CS(=O)(=O)Nc1c(O)ccc2c1CCC[C@H]2C1=NCCN1", "max response": "-12.4%"}, {"smiles": "N[C@@H](C(=O)O)c1ccc(C(=O)O)cc1", "max response": "10.8%"}, {"smiles": "CC(C)NC[C@@H](O)COc1cccc2[nH]ccc12", "max response": "-7.16% and 6.39%"}, {"smiles": "CC(=O)N[C@@H](C(=O)O)C(C)(C)SN=O", "max response": "15.4%"}]}]}
